Data from patent US20210230599, “STEM-LOOP COMPOSITIONS AND METHODS FOR INHIBITING INTERLEUKIN-8” (VITRISA THERAPEUTICS, INC., published 2021).

These sequences were tested against Interleukin-8 (IL8, CXCL8), C-terminal His-tagged (Homo sapiens, UniProt P10145 SEQ:1-72) (assay: competition; competition TR-FRET; L1 deleted, described as complete loss). Details: tags: C-terminal 6xHis (Sino Biological); ssRNA; 2'-F G, 2'-OMe A/C/U, 5' C6NH2, 3' idT.
Protocol: To better understand the sequence requirements and to confirm the stem structures of members of the Aptamer 3 family as determined from sequence covariation analysis from both the primary and secondary (degenerate) selections, a series of variants which included mutations and deletions to the predicted stems were synthesized and screened (Table 24). Activity of each of these variants were tested using a time resolved competition TR-FRET assay in which the labeled parent Aptamer 3 was competed with increasing concentrations of unlabeled variants for binding to IL8 (FIG. 14). Briefly, 2-fold dilutions of thermally equilibrated aptamers were made in TR-FRET Buffer (50 mM MOPS, pH 7.4, 125 mM NaCl, 5 mM KCl, 50 μM CHAPS, 0.1 mg/mL BSA, 1 mM CaCl₂, and 1 mM MgCl₂). 5 μL of aptamer or control solution was added to 5 μl mix of 10 nM C-terminal His-tagged-IL8, 60 nM ALEXA FLUOR® 647-labeled Aptamer, and 5 nM anti-His-Eu (Perkin Elmer) in a black wall low volume 384 well plate (Greiner). […] The plate was read on a Biotek CYTATION™ 5 plate reader. […]
To confirm the importance of this residue, molecules were made and tested in which either loop L1 was deleted entirely (Aptamer 40) or was mutated to 5′-U-3′(Aptamer 41). In both cases, there was a complete loss of activity (>10-fold) as determined by competition TR-FRET assay (Table 25 and FIG. 15).

| Sequence | binding signal [fold worse than Aptamer 3] |
| --- | --- |
| GAUGCGGUAGAUUACGGGUAGAGUGACCGCAUC | > 10 |
